Reference: PubChem BioAssay
Activity calls are given as the source filed them. Unless noted, no rule for the calls is given here.

Key:
[1] = test system: XIP peptide (Xip251-270) binding; assay: XIP fragment 251-270 binding compounds – biochemical, small-molecule microarray, fluorescence 635/667 nm, 0.1 µg/mL protein, primary screen (AID 1182); settings: fluorescent protein binding, 635 nm, higher = more signal, called active from +8 up or from −8 down
XIP peptide (Xip251-270) = assay: compounds binding XIP fragment 251-270 – biochemical, small-molecule microarray, fluorescence 635/667 nm, 0.5 µg/mL protein, primary screen (AID 1183); settings: fluorescence 635 nm, higher = more signal
[2] = blood-stage malaria parasite viability loss – strain 3D7, DAPI fluorescence, 100 nL, primary screen (AID 1184);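 also: parasites grown inside human red blood cells in medium with human serum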; settings: P. falciparum 3D7 growth, 3 d, higher = more signal
[3] = biological target: Homeobox protein Hox-A13 (Mus musculus) (UniProt Q62424); assay: disruptors of Hoxa13 oligonucleotide interaction – biochemical, fluorescence polarization, labeled oligonucleotide, primary screen (AID 1185); settings: Hoxa13:DNA binding, 15 min, higher = more signal, called active from +8 up or from −8 down
Homeobox protein Hox-A13 (Mus musculus), sequence (Q62424 whole entry, looked up): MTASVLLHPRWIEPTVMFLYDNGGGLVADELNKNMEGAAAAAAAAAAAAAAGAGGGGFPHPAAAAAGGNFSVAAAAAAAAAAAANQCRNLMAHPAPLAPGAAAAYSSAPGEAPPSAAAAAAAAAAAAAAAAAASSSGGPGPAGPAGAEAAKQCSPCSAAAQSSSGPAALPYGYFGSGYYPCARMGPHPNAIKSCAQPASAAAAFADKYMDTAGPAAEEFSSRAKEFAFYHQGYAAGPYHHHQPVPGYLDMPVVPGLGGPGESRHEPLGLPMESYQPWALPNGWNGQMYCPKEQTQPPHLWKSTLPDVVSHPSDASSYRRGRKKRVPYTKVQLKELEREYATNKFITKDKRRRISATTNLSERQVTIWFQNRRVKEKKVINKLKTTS

[4] = blockers of DNA damage checkpoint Chk1 activation – imaging, HeLa, hydroxyurea, phospho-Chk1 antibody, percent positive cells, primary screen (AID 1186); settings: hydroxyurea-induced phospho-Chk1 immunofluorescence imaging, higher = more signal
[5] = blockers of DNA damage checkpoint Chk1 activation – imaging, HeLa, hydroxyurea, phospho-Chk1 nuclear intensity, primary screen (AID 1187); settings: hydroxyurea-induced phospho-Chk1 immunofluorescence imaging, higher = more signal

SMILES | composite z-score [1] | composite z-score (XIP peptide (Xip251-270)) | z-score [2] | z-score [3] | z-score [4] | z-score [5]
C=CCC(OC(C)=O)[C@@H]1[C@@H](N(Cc2ccc(-c3cccc(C(F)(F)F)c3)o2)C(=O)Cc2ccc(OC)cc2)c2cc(OCCCO)ccc2N1C(=O)c1ccc(-c2ccccc2)cc1 (stereo partly specified) | 0.169 (inactive) | -0.0425 | -2.78 | -1.67 (inactive) | 0.152 (inactive) | 0.463 (inactive)
CC[C@@H]1C=C(C(=O)O)[C@H](c2ccccc2)N1S(=O)(=O)c1ccc(C)cc1 | 0.336 (inactive) | 0.504 | 1.78 | -3.56 (inactive) | 0.504 (inactive) | 0.227 (inactive)
C=C[C@H](C)[C@H](OC(=O)Nc1ccc(SC)cc1)c1ccc(OCCO)cc1 | 2.81 (inactive) | 0.232 | -0.563 | -5.1 (inactive) | -1.34 (inactive) | -0.511 (inactive)
C=CC[C@H](OC(=O)Nc1ccc(SC)cc1)c1ccc(O)c2ccccc12 | 1.07 (inactive) | 0.728 | -0.922 | -1.35 (inactive) | -0.0114 (inactive) | 0.142 (inactive)
CCOC(=O)C=Cc1cccc(C)c1O | 2.79 (inactive) | 0.159 | -1.44 | 0.534 (inactive) | -0.193 (inactive) | 0.0058 (inactive)
C=C(COC)/C(=C/C[C@H](OC(=O)c1ccncc1)c1ccccc1OCCO)c1cc(C(=O)OC)ccc1OC | 0.0249 (inactive) | 0.12 | -2.95 | -4.91 (inactive) | 0.127 (inactive) | 0.0857 (inactive)
COC(=O)C1=CC(CCCO)=CC(c2cccs2)N(C)C=C1C(=O)OC (stereo unspecified) | 0.0334 (inactive) | 0.819 | -0.389 | -7.53 (inactive) | 0.176 (inactive) | 0.219 (inactive)
CCCNC(=O)[C@@H]1c2ccccc2C(=O)N(Cc2ccc(OC(F)(F)F)cc2)[C@H]1c1ccc(CO)cc1 | 0.688 (inactive) | 0.835 | -0.997 | -3 (inactive) | -0.615 (inactive) | -0.366 (inactive)
COC(=O)[C@@]1(Cc2ccc(F)cc2)[C@H]2c3cc(C(=O)N4CCCC4)n(CCc4c[nH]c5ccccc45)c3C[C@H]2CN1C(=O)c1ccccc1 | 0.0236 (inactive) | 0.714 | -1.55 | -3.15 (inactive) | 0.916 (inactive) | 0.634 (inactive)
COc1ccc([Si](C)(C)[C@@H]2[C@@H](CC(=O)N(CCO)Cc3ccccc3)O[C@]3(C(=O)N(Cc4cccc(N5CCCCC5=O)c4)c4ccccc43)[C@H]2C)cc1 | 0.0247 (inactive) | 0.709 | -2.44 | -1.13 (inactive) | 0.405 (inactive) | 0.797 (inactive)
COc1ccc([Si](C)(C)[C@@H]2[C@@H](CC(=O)N3Cc4ccccc4C[C@H]3CO)O[C@]3(C(=O)N(Cc4ccc(N5C(=O)c6cccc7cccc5c67)cc4)c4ccccc43)[C@H]2C)cc1 | 0.685 (inactive) | 0.747 | -0.962 | -1.98 (inactive) | 0.143 (inactive) | 0.973 (inactive)
CCCCCC1=C2CNC(C)(C(=O)OC)C=C2C(C)C1=O (stereo unspecified) | -0.22 (inactive) | -0.513 | 0.157 | -5.3 (inactive) | 1.37 (inactive) | 1.45 (inactive)
CC(C)N1C(=O)C[C@@](C(=O)O)(c2ccc([N+](=O)[O-])cc2)[C@H]1c1ccc(CO)cc1 | 1.04 (inactive) | 0.916 | -0.352 | -2.9 (inactive) | -0.198 (inactive) | -0.0057 (inactive)
[N-]=[N+]=NCc1ccccc1[C@@H]1OC(c2ccc(OCCCO)cc2)=N[C@]1(CCS(=O)(=O)c1ccccc1)C(=O)O | 0.573 (inactive) | 0.964 | 0.692 | -4.86 (inactive) | 0.162 (inactive) | 0.23 (inactive)
CC1=C2[C@@H](CCc3ccccc3)OB(O)C[C@@H]2[C@@H]2C(=O)N(C)C(=O)[C@@H]2C1 | 0.796 (inactive) | 0.472 | 0.278 | -5.07 (inactive) | 0.0183 (inactive) | 0.0905 (inactive)
CCCCC=C[C@@H](NC(=O)OCc1ccccc1Cl)c1ccccc1 | -0.549 (inactive) | 0.573 | -1.37 | 2.14 (inactive) | 0.663 (inactive) | -0.117 (inactive)
COCCOC(=O)N1C(=O)[C@@]2(c3cc(C#CC4=CCCCC4)ccc31)[C@H](c1ccccc1OCCO)N1[C@H](c3ccccc3)[C@H](c3ccccc3)OC(=O)[C@H]1[C@@H]2C(=O)NC[C@H](O)c1ccccc1 | 1.57 (inactive) | 0.742 | -1.93 | 0.449 (inactive) | 0.0064 (inactive) | -0.175 (inactive)
CC(C)[Si]1(C(C)C)OCc2cc(C3CC3)nc(-c3ccc(Oc4ccccc4)cc3)c21 | -0.495 (inactive) | -0.603 | -1.39 | -2.85 (inactive) | -0.48 (inactive) | -0.358 (inactive)

SMILES | composite z-score [1] | composite z-score (XIP peptide (Xip251-270)) | z-score [2] | z-score [3] | z-score [4] | z-score [5]
CCOC(=O)C1=CC[C@@H](c2ccccc2)N(S(=O)(=O)c2ccc(C)cc2)[C@H]1c1ccccc1 | 0.267 (inactive) | 0.528 | -1.67 | 0.268 (inactive) | 0.339 (inactive) | -1.24 (inactive)
NC(=O)NCC#Cc1ccc2c(c1)[C@]1(C(=O)N2)[C@H](c2ccccc2OCCO)N2[C@H](c3ccccc3)[C@H](c3ccccc3)OC(=O)[C@H]2[C@@H]1C(=O)O | 0.654 (inactive) | 0.418 | -0.373 | -7.04 (inactive) | 0.109 (inactive) | 0.239 (inactive)
CN(C)c1ccc(C(O)C2C=CC3C(=O)NC(=O)C3N2Nc2ccccn2)cc1 (stereo unspecified) | -0.181 (inactive) | -0.0515 | 0.597 | -2.26 (inactive) | 0.431 (inactive) | 0.493 (inactive)
COC(=O)c1c(CC[C@@H](CO)NC(=O)N[C@@H](C)Cn2cc(-c3ccccn3)nn2)oc(C(C)=O)c1C(=O)OC | 1.29 (inactive) | 0.881 | -1.89 | 0.452 (inactive) | -0.207 (inactive) | 0.363 (inactive)
CCCCCCCCCCC(O)C1C=CC2C(=O)N(c3ccccc3)C(=O)C2N1Nc1ccc(C#N)cc1 (stereo unspecified) | 1.53 (inactive) | 0.419 | -0.562 | -1.23 (inactive) | 0.0905 (inactive) | 0.15 (inactive)
CCCCC(=C=CC[C@H](O)c1ccc(OCCO)cc1)CCO | 0.0643 (inactive) | 0.256 | -1.17 | -4.31 (inactive) | -0.373 (inactive) | -0.317 (inactive)
COC(=O)[C@@]1(Cc2ccc(OC)cc2)[C@H]2c3cc(C(=O)N(C)C)n(Cc4ccc(C)o4)c3C[C@H]2CN1C(=O)c1ccccc1 | 0.223 (inactive) | 0.0805 | -0.952 | -4.5 (inactive) | 0.046 (inactive) | 0.304 (inactive)
Cc1ccc(S[C@]2(C(=O)O)CC(=O)N(C3CCCCC3)[C@@H]2c2ccc(CO)cc2I)cc1 | 2.84 (inactive) | 0.526 | -0.348 | -5.25 (inactive) | 0.542 (inactive) | 0.675 (inactive)
CCCNC(=O)[C@@]1(C)c2ccccc2C(=O)N(c2ccc(C)cn2)[C@H]1c1ccc(CO)cc1 | 0.635 (inactive) | 0.386 | 1.01 | -1.63 (inactive) | 0.0068 (inactive) | -0.172 (inactive)
[N-]=[N+]=NCc1ccccc1[C@H]1OC(c2ccc(OCCCO)cc2)=N[C@@]1(Cc1ccccc1N=[N+]=[N-])C(=O)NCC(O)CO (stereo partly specified) | 0.665 (inactive) | 0.603 | -2.31 | -4.17 (inactive) | -0.266 (inactive) | 0.0665 (inactive)
COc1ccc([Si](C)(C)[C@@H]2[C@@H](CCO)O[C@]3(C(=O)N(Cc4ccccc4)c4ccc(NC(=O)[C@H](C)O)cc43)[C@H]2C)cc1 | 0.816 (inactive) | 0.606 | -2.83 | -6.12 (inactive) | -0.178 (inactive) | -0.305 (inactive)
CN1C2C=C(CCCO)C(C3C(=O)N(C(N)=O)C(=O)C32)C1C1CC1 (stereo unspecified) | 0.379 (inactive) | -0.0081 | 1.89 | -7.09 (inactive) | -0.25 (inactive) | 0.161 (inactive)
N[C@@H](Cc1ccccc1)C(=O)NCc1cn(Cc2ccccc2)nn1 | -0.221 (inactive) | -0.984 | -0.581 | -0.368 (inactive) | -0.167 (inactive) | 0.0852 (inactive)
C=CCOC(=O)[C@@H]1[C@H]2C(=O)O[C@H](c3ccccc3)[C@H](c3ccccc3)N2[C@H](c2ccc(OCCOC(=O)[C@@H]3C[C@@H]4C(=O)N[C@@H](CCCC[N+](C)(C)C)C(=O)N4[C@@H]3c3ccc(O)cc3)cc2)[C@@]12C(=O)Nc1ccc(I)cc12 | 0.481 (inactive) | 0.808 | -1.11 | 6.56 (inactive) | 0.355 (inactive) | 0.521 (inactive)
COCCOC(=O)N1C(=O)[C@@]2(c3cc(C#CCNC(N)=O)ccc31)[C@H](C(N)=O)[C@H]1C(=O)O[C@H](c3ccccc3)[C@H](c3ccccc3)N1[C@@H]2c1ccccc1OCCO | 0.253 (inactive) | 0.485 | 0.0701 | -2.45 (inactive) | 0.0661 (inactive) | 0.588 (inactive)
CCCCC[C@H]1OC[C@@]23C=C(Br)[C@@H](CC12)[C@@]1(CO1)C3=O (stereo partly specified) | -0.311 (inactive) | -0.332 | 1.66 | -2.47 (inactive) | -0.556 (inactive) | -0.245 (inactive)
C=CCN1C(=O)[C@]2(CCC(=O)OC(C)(C)C)N=C(c3ccc(OCCCO)cc3)O[C@@H]2c2ccccc21 | 0.0041 (inactive) | 0.464 | -1.34 | -2.63 (inactive) | -0.646 (inactive) | -0.541 (inactive)
Cc1ccc(N2C(=O)c3ccccc3[C@@H](C(=O)NCCCN(C)C)[C@@H]2c2ccc(CO)cc2)nc1 | 1.9 (inactive) | 0.148 | -0.235 | -2.34 (inactive) | 0.026 (inactive) | -0.303 (inactive)
